# According to PubChem BioAssay (NCATS):
# Several values for one entry are separate records, joined by “and”; a condition that tells them apart may be missing. Identical values can stand only once. Inconclusive results are not listed. A number with no mark means an inactive call. Activity calls are given as the source filed them. The call rests on the fitted dose curve; in most records, active means well fitted curve in either direction with a large enough effect (not every such curve was filed as active); inconclusive means small, poorly fitted or top-dose-only effect, or another doubt; inactive means flat fitted curve, though single readings scatter.
# Assay: AP1 Signaling Pathway (AID 357);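 further: ME-180 reporter cells stimulated with EGF at its EC50 level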
# Conditions: ME-180 AP-1-bla reporter, EGF-induced, beta-lactamase ratio, 5 h; at 17.2 µM (top of the series)
# Description: NCGC Assay Overview: Activator protein-1 (AP-1), a transcription factor, plays an important role in tumor genesis by regulating genes involved in cell proliferation, differentiation, apoptosis, and angiogenesis. AP-1 activity is induced by a complex network of signaling pathways that involves extracellular signals, such as growth factors. The AP-1 protein complex formed from c-Fos and c-Jun binding to the AP-1 response element results in transcriptional activation of genes containing such elements within their promoter. Low molecular weight molecules have been discovered and developed to modulate various components of these signaling pathways, for example, MAP kinase inhibitors. However, many points of pathway modulation remain untested due to the lack of chemical probes making this signaling locus of general interest. Using a beta-lactamase reporter-gene under control of the AP-1 response element, a cell-based assay [CellSensor(TM) AP-1-bla ME-180 developed by Invitrogen Corp.] was used to measure EGF-induced signaling. Library compounds were measured for their ability to modulate positively or negatively the action of EC50 EGF on reporter gene activity. Compounds were screened in a titration series in 1536-well format. Positive and negative modulators were identified based on the AC50 values derived from the screening data.
# NCGC Assay Protocol Summary: 2500 cells/5uL in Opti-MEM medium containing 0.5% dialyzed FBS, 0.1 mM NEAA, 1 mM sodium pyruvate and 10 mM HEPES was dispensed into 1536-well plates and cells were cultured at 37 degrees Celsius overnight. […] After centrifugation at 1000 rpm for 2 seconds the plates were incubated at 37 degrees Celsius for 5 hours. 1 uL of CCF4-dye mixture was added to each well. After incubated at room temperature for 2.5 hours the plates were measured on an EnVision plate reader at Excitation 405nm, Emission1=460nm and Emission 2=530nm. The %Activity was determined from the ratio of 460nm/530nm.
# On the % scale 0 is the no-effect control and ±100 the full control effect.
row,SMILES,"activity change, negative = inhibition [%]"
1,COc1ccc([C@@H]2CNC(=O)C2)cc1OC1CCCC1,-7.88
2,CN1[C@H]2CC(OC(=O)[C@@H](CO)c3ccccc3)C[C@H]1[C@H]1O[C@H]12 (stereo partly specified),19.5
3,CCN1CCN(C(=O)N[C@H](C(=O)N[C@@H]2C(=O)N3C(C(=O)O)=C(CSc4nnnn4C)CS[C@@H]23)c2ccc(O)cc2)C(=O)C1=O,6.77
4,COc1ccc2c(c1OC)C(=O)OC2[C@H]1c2c(cc3c(c2OC)OCO3)CCN1C (stereo partly specified),-2.27
5,CN(C)CC[C@H](c1ccc(Cl)cc1)c1ccccn1,15.5
6,Nc1nc2c(c(=O)[nH]1)N(C=O)[C@H](CNc1ccc(C(=O)N[C@@H](CCC(=O)O)C(=O)O)cc1)CN2,-9.84
7,c1coc(CNc2ncnc3nc[nH]c23)c1,2.59

# Same assay, conditions: ME-180 (cervical carcinoma) AP-1-bla reporter, EGF-induced, beta-lactamase ratio, 5 h; at 38 µM (top of the series)
row,SMILES,"activity change, negative = inhibition"
1,CC(C)[C@H](CO)Nc1nc(Nc2cccc(Cl)c2)c2ncn(C(C)C)c2n1,-111% (active)
2,COc1ccc([C@@H]2CNC(=O)C2)cc1OC1CCCC1,-7.79%
3,COc1ccc2c(c1OC)C(=O)OC2[C@H]1c2c(cc3c(c2OC)OCO3)CCN1C (stereo partly specified),-1.8%
4,CN(C)CC[C@H](c1ccc(Cl)cc1)c1ccccn1,10.2% and 11.2%
